Only some compounds are listed: those with a hit (about 3.4% of all), similar ones and a draw of the others.
p53ts 32C kill: qHTS Screen for Compounds that Selectively Target Cancer Cells with p53 Mutations: Cytotoxicity of p53ts Cells at the Permissive Temperature. H1299-p53A138V at 32C, ATP luminescence viability, 24 h. Potency, µM (highest dose often 46.1 µM), for inactives: at the highest dose activity change, negative = cytotoxicity, most hits filed as cytotoxic. hit rate 0.93% among 130,000. AID 924, 2007;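 also: 0% = DMSO and -100% = full killing by reference compound; nearly all actives have a fitted effect of over 55% in size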
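Cells: H1299 p53ts (A138V), 600/well, pre-incubated 16–30 h at 37C. Cpd up to 46 uM, 24 h, 32C. Readout: ATPlite luminescence, 20 min RT. Normalization: DMSO vs tamoxifen 100 uM. AC50 by Hill equation.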
Peg3 imprint: qHTS Assay for Compounds that Induce Erasure of Genomic Imprints; hit rate 0.02% among 110,000; mouse ES Peg3-LacZ reporter, beta-gal luminescence, 40 h; AID 1948, 2009; Potency, µM (titrated, usually from 60.7 µM), inactives show at the top dose activity change, positive = activation, actives largely listed as activators
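Each well holds 300 Peg3LacZ-Neo (maternal) female ES cells incubated 40 h at 37C, 5% CO2. LacZ is measured by BetaGlo luminescence, with AC50 and maximum efficacy derived from dose-response curves.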
p53ts 39C kill: qHTS Screen for Compounds that Selectively Target Cancer Cells with p53 Mutations: Cytotoxicity of p53ts Cells at the Nonpermissive Temperature. H1299-p53A138V viability at 39C, ATP luminescence, 24 h. hit rate 1.5% among 130,000. Potency, µM (series often up to 46.1 µM), inactives show at the top dose activity change, negative = cell killing, most hits filed as cytotoxic; also: % is scaled to controls: 0 for no effect and ±100 for the full control effect; nearly all actives have a fitted effect of over 55% in size
Tau fil binding: qHTS Assay for Tau Filament Binding; Microtubule-associated protein tau (Homo sapiens), P10636; recombinant tau filaments, thioflavin S fluorescence, 15 h; filaments grown with octadecylsulfate alongside compound; Potency, µM (series often up to 57.1 µM), inactives show at the top dose activity change, negative = inhibition; hit rate 2% among 71,000;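 also: % is scaled to controls: 0 for no effect and ±100 for the full control effect; actives lower thioflavin S fluorescence by blocking filaments or displacing dye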
Target sequence (P10636 whole entry, looked up): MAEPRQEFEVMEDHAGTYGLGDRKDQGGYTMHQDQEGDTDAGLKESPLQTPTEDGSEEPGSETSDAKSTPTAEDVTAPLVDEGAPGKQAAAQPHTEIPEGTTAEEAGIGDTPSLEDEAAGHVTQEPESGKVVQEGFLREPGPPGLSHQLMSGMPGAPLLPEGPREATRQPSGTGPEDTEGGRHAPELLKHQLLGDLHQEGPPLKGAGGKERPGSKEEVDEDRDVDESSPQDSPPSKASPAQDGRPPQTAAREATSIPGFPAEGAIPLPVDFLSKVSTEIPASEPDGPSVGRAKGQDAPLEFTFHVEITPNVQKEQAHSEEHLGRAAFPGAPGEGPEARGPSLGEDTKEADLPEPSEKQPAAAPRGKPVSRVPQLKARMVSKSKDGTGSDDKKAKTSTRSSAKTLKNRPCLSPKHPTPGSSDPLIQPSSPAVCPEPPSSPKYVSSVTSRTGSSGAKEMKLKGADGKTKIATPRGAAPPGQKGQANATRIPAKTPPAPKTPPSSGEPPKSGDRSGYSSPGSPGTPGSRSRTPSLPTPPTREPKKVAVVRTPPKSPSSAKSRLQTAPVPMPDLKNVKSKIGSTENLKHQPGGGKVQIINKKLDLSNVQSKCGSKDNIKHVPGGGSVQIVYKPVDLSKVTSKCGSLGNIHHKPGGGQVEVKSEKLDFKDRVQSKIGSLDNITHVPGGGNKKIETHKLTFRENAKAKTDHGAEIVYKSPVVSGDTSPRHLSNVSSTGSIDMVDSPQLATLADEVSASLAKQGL
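Recombinant tau protein (human, 1 uM final) plus 30 uM ODS in HEPES pH 7.4 with NaCl, DTT and thioflavine S. Compound present from the start; fluorescence at 510 nm after 15 h, 37 C.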
FLuc inh: qHTS Assay for Inhibitors of Firefly Luciferase; Luciferin 4-monooxygenase (Photinus pyralis), P08659; hit rate 2.2% among 72,000; purified firefly luciferase, luminescence, 8 min; Potency, µM (titrated, usually from 57.1 µM), inactives show at the highest dose activity change, negative = inhibition, hits mostly inhibitors; also: % is scaled to controls: 0 for no effect and ±100 for the full control effect; nearly all actives have a fitted effect of over 40% in size
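Luminescence read-out after 8 min at room temperature; enzyme reaction used luciferin plus 10 uM ATP (linear range) in imidazole buffer pH 7.2 with KCl, MgCl2, Tween 20 and BSA. Each sample was run as a titration.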
* = called active by the depositor; ? = inconclusive; . = no result given; ! = repeats disagree; [ ] = dose if it differs, or a comment. Calls follow the shape of the dose curve; as a rule, active = well fitted curve in the direction sought with a large enough effect; inconclusive = small, poorly fitted or top-dose-only effect, or another doubt; inactive = no such curve, though single readings can be large; an effect the other way counts as inactive or inconclusive. Potency is read from the fitted curve at half-maximal effect.

SMILES	p53ts 32C kill	Peg3 imprint	p53ts 39C kill	Tau fil binding	FLuc inh
CC(C)c1ccc(C2Sc3ccccc3NC3=C2C(=O)c2ccccc23)cc1 (configuration not stated)	-28.8%	-16.1%[10.9 µM]	-3.5%	.	.
COc1cccc([C@H]2Oc3ccc(OC)cc3/C(=N\OC[C@@H](O)[C@@H]3O[C@@H]4OC(C)(C)O[C@@H]4[C@H]3O)[C@@H]2O)c1	-18.0%[9.22 µM]	.	3.5%[9.22 µM]	.	-1.6%[11.4 µM]
N#Cc1ccsc1NC(=O)CSc1ncnc2ccccc12	9.8%	?	-16.5%	20µM*	2.0%
COc1cccc(Nc2nc3cc(Cl)c(Cl)cc3nc2-n2nc(C)cc2C)c1	-0.6%	3.5%[10.9 µM]	8.7%	.	.
Oc1ccc(Nc2nc(-c3ccc(O)cc3)cs2)cc1	-3.1%	-23.7%	6.7%	?	15.8µM*
CS(=O)(=O)c1sc2nc(-c3cccs3)cc(-c3ccccc3)c2c1N	1.5%	-11.3%	-17.6%	7.94µM*	-1.2%
CCc1ccc(NC(=O)Cc2csc(COc3cccc(C)c3)n2)cc1	-4.9%	11.2%[10.9 µM]	-4.8%	.	.
COC(=O)Cc1c(C)nc2nc(-c3cccnc3)[nH]n2c1=O	-6.3%	-27.3%	-4.5%	-0.6%	-10.3%
CCCCN(C)CCNC(=O)C1CCN(c2nc3ccc(CC)cc3s2)CC1	10µM*	-9.1%[10.9 µM]	15.8µM*	.	.
O=C(NCCCN1CCOCC1)c1ccc(Cc2nc3ccccc3[nH]2)cc1	3.0%	.	-0.1%	.	.
Nc1ccc(N2CCCCC2)cc1N1CCCCC1	23.9%	-24.9%	8.8%	7.94µM*	-3.6%
CCN(CC)C(=O)c1sc2nc(-c3ccc(OC)cc3)cn2c1C	?	-59.6%	?	4.1%	12.6µM*
CC(CNC(=O)c1ccc(Cn2c(=O)c3cccn3c3cccnc32)cc1)c1ccccc1 (configuration not stated)	0.8%	4.1%[10.9 µM]	-11.4%	.	.
CC(=O)Nc1ccc(N/C=C/C(=O)c2ccc(C)o2)cc1	-27.9%	?	-22.0%	24.7%	15.8µM*
C=CCN1C(=NC(=O)CCCC(=O)O)SC2CS(=O)(=O)CC21 (configuration not stated)	-7.2%	10.7%	3.6%	-25.6%	0.6%
Cc1cc(C)n(-c2ccc(C(=O)Nc3ccccn3)cc2)n1	12.6µM*	-66.5%	10µM*	11.6%	12.6µM*
Cc1cccc(N/C=C/C(=O)c2cccs2)c1C	.	.	10µM*	.	.
O=C(Nc1ccc(OC(=O)c2ccco2)cc1)c1ccco1	1.1%	-13.6%	-0.2%	-4.5%	12.6µM*
O=C(COC(=O)c1cnccn1)c1ccc2c(c1)CCCC2	-15.0%	-0.2%	-10.0%	-23.7%	20µM*
CCCN1C[C@@H](CSC)C[C@H]2c3cccc4[nH]cc(c34)C[C@@H]21	-15.4%	.	5.5%	58.7%	3.0%
CCCCCCn1c(-c2ccco2)nc2oc3cc(OC)ccc3c(=O)c2c1=O	3.2%	-11.5%	-4.8%	3.16µM*	0.3%
Cc1ccc(C(=O)/C=C/Nc2ccccc2C(N)=O)o1	12.6µM*	-44.7%	12.6µM*	39.9%	6.31µM*
Cc1ccccc1Cn1c(CN2CCCC(C)C2)nc2c1c(=O)n(C)c(=O)n2C (configuration not stated)	0.1%	-5.5%[10.9 µM]	15.5%	.	.
COc1ccc(CCN2C(=NC(=O)CCC(=O)O)SC3CS(=O)(=O)CC32)cc1OC (configuration not stated)	1.8%	-8.8%	-0.5%	7.6%	12.6µM*
Cn1c(=O)oc2cc(S(=O)(=O)CCC(=O)N3CCN(c4cccc(Cl)c4)CC3)ccc21	-0.8%	-2.0%[10.9 µM]	23.6%	.	.
Cc1ccc(NC(=O)c2ccco2)cc1C	?	-79.9%	?	-5.3%	15.8µM*
C[C@@H]1OC2C3=C(C(=O)[C@H]4O[C@@H]4[C@H]3O)[C@@H]1[C@H]1[C@H](C)OC=C3[C@H](O)[C@H]4O[C@H]4/C(=N\OCc4ccccc4)[C@@]321	13.2%[9.22 µM]	.	3.98µM*	.	0.7%[11.4 µM]
COc1cc(CNC(=O)c2ccc(NC(=O)N3CCCCc4ccccc43)cc2)cc(OC)c1OC	7.3%	-9.8%[10.9 µM]	2.8%	.	.
CCOc1ccccc1NC(=O)c1cc2ccc3cccnc3c2[nH]1	-12.7%	11.3%[10.9 µM]	?	.	.
Cc1ccc(-c2n[nH]c(=O)c3ccccc23)cc1N	12.3%	-19.2%	-10.0%	-3.3%	1.3%

Source: PubChem (National Center for Advancing Translational Sciences (NCATS))
